OPRM1-OPRD1 inv: inverse agonists of human mu-delta opioid receptor heterodimerization | P35372+P41143 | cell-based MOR-DOR heterodimer luminescence, inverse agonism | inhibition, % at 9.3 µM | 0.21% of 340,000 active | AID 504357; in the data active = inhibition above about 22%, passing the limit was not always enough;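 note: 0% = cells with DMSO and 100% = wells without cells with DMSO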
HTR5A ag ctr: HTR5A agonism, opioid heterodimer counter-screen; activation, % at 9.3 µM; 0.61% of 340,000 active; P47898; HTR5A agonist assay, luminescence, cell-based; in the data active = activation mostly above about 9.5%, no sharp cut-off; inactive = mostly below about 7.6%;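 note: 0% = cells with vehicle only and 100% = reference agonist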
Target sequence (P47898 whole entry, looked up): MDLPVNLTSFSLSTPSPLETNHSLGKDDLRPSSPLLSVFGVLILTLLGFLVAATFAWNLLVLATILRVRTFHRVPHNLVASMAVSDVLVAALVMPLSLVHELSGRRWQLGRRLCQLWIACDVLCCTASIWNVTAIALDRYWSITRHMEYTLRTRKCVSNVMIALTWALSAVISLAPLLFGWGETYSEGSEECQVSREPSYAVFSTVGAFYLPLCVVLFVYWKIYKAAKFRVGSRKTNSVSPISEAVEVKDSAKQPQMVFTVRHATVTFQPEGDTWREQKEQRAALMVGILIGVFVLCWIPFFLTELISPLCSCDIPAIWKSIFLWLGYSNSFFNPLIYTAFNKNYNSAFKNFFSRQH
HTR5A inv ag: inverse agonist of human HTR5A in OPRM1-OPRD1 counter-screen; P47898; HTR5A cell line, luminescence, inverse agonism; inhibition, % at 9.3 µM; 0.083% of 340,000 active; AID 504634; in the data active = inhibition mostly above about 23%, no sharp cut-off; inactive = mostly below about 18%;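 note: 0% = cells with DMSO and 100% = no-cell wells with DMSO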
OPRM1-OPRD1 ag: OPRM1-OPRD1 heterodimerization agonism; 0.3% of 340,000 active; activation, % at 9.3 µM; cells, luminescence; in the data active = activation above about 18%;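 note: 0% = vehicle-treated cells and 100% = reference agonist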
The depositor's hits bear a star. Only some compounds are listed: those with a hit (about 1.1% of all), similar ones and a draw of the others.

SMILES | OPRM1-OPRD1 inv | HTR5A ag ctr | HTR5A inv ag | OPRM1-OPRD1 ag
O=C(c1cccc(NC2=NC3CS(=O)(=O)CC3S2)c1)N1CCN(c2ncccn2)CC1 (stereo not given) | 5 | 4 | 5 | -1
O=C(CCc1nc2ccccc2s1)NCc1ccccc1F | 1 | 3 | 21 | 0
COc1cccc(OCC(=O)N2CCCc3ccccc32)c1 | 5 | 10* | -28 | -1
COc1ccccc1OCC(=O)Nc1ccc(Cl)cc1 | 0 | -3 | 7 | 0
CN(Cc1ccccc1)Cc1ccccc1C(O)c1ccccc1 (stereo not given) | -1 | 1 | -2 | 0
C/C(=N/Nc1ccc([N+](=O)[O-])cc1)c1c[nH]c2ccccc12 | 14 | -8 | 30* | -3
COc1cc(C(=O)O)cc(NC(=O)c2ccco2)c1OC | 16 | 12* | -39 | -3
CC(=O)N/C(=C\c1ccccc1)C(=O)OCc1cccc(S(=O)(=O)N(C)C)c1 | -2 | 9.4* | -34 | 0
CC(C)CN(C(=O)COC(=O)CSc1ccc(Br)cc1)C1CCS(=O)(=O)C1 (stereo not given) | 3 | -2 | -5 | 0
O=C(c1ccc(OC2CCN(Cc3ccc(F)cc3)CC2)cc1)N1CCCC1 | 2 | 10* | -38 | 0
Cc1ccc(C(=O)Sc2cccccc2=O)cc1 | 40* | -10 | 34* | -9
O=C(NCc1ccccc1Cl)c1ccc(S(=O)(=O)N2CCCC2)cc1 | 20 | 11* | 4 | -5
O=C(COc1cccc(Br)c1)N/N=C1\CCCc2ccccc21 | 3 | 14* | 3 | 0
CCCCNC(=S)NNC(=O)CCn1cc(C)cn1 | 11 | -2 | 20 | -2
CCN(CC)S(=O)(=O)c1ccc(C(=O)Nc2cccc(C)c2)cc1 | -6 | 2 | 0 | 1
COc1ccc2c(c1OC)C(=O)N(c1cccc(/C=C/C(=O)O)c1)C2 | 5 | 1 | -3 | -1
O=C(c1ccco1)N1C(=O)c2cccc3cccc1c23 | -5 | 3 | -21 | 1
COc1ccc(CNC(=O)c2ccncc2)cc1 | 16 | 2 | -2 | -3
Cc1nnc(NC(=O)c2nc(S(=O)(=O)Cc3ccccc3)ncc2Cl)s1 | -22 | 10* | -41 | 4
COc1cc(C2c3cc4c(cc3OC(C)(N3CCCC3)C2C)OCO4)cc(OC)c1OC (stereo not given) | 16 | -1 | 4 | -3
CC(Oc1ccccc1F)C(=O)Nc1ccc2ccccc2c1 (stereo not given) | -5 | 11* | -16 | 1
CC1Cc2ccccc2N1C(=O)COC(=O)c1cccnc1Cl (stereo not given) | 10 | 11* | -58 | -2
N=c1n(Cc2ccccc2)c2ccccc2n1CC(O)COc1ccc(Cl)cc1Cl (stereo not given) | -173 | 31* | -80 | 31*
Cc1ccc(NC(=O)CCSCCc2ccccn2)cc1 | 1 | 0 | -1 | 0
Cc1[nH][nH]c(=O)c1C(c1c(C)[nH][nH]c1=O)c1cn(Cc2ccc(Cl)c(Cl)c2)c2ccccc12 | 33 | 1 | -30 | -6
SMILES | OPRM1-OPRD1 inv | HTR5A ag ctr | HTR5A inv ag | OPRM1-OPRD1 ag
CN(C)S(=O)(=O)c1ccc(C(=O)N2CCN=C2SCc2ccccc2)cc1 | 0 | 13* | -31 | 0
CCn1c(C)nc2cc(C(=O)N/N=C(\C)c3ccccc3O)ccc21 | 8 | 10* | -26 | -2
COc1cccc(/C=C/c2nc(C#N)c(NCC(C)C)o2)c1 | -9 | 12* | -46 | 2
O=C(O)c1ccc(N=N/C(=N\Nc2ccc(C(=O)O)cc2)c2ccccc2)cc1 | 31* | -3 | 35* | -5
c1ccc2c(c1)CC/C2=N/Nc1nc2ccccc2[nH]1 | -31 | 12* | -32 | 7
O=C1C2=C(c3ccccc31)[N+](=O)[C@@H]1CCCC[C@@H]1N2[O-] | 46* | -6 | 18 | -8
CC1CCN(CC(=O)N2c3ccccc3CC2C)CC1 (stereo not given) | -1 | 0 | -21 | 0
O=C(COc1ccc2oc(-c3ccccc3)cc(=O)c2c1)Nc1ccccc1 | 3 | 12* | -17 | 0
O=[N+]([O-])c1ccc(COc2cccc3cccnc23)cc1 | 4 | -2 | 9 | -1
CN(C(=O)c1ccc(COc2ccccc2Br)o1)c1ccccc1 | -8 | -1 | -7 | 1
O=C(Nc1cccc(C(F)(F)F)c1)c1cc(-c2ccco2)on1 | -25 | 4 | 3 | 4
O=c1[nH]c2cc([N+](=O)[O-])ccc2c2ccccc12 | -27 | 2 | -8 | 5
CC(C)c1ccc(NC(=S)NCCc2c[nH]c3ccccc23)cc1 | -27 | 8 | -20 | 6
CC(C)N(C(=O)Cn1cc(S(=O)(=O)CC(=O)Nc2ccccc2)c2ccccc21)C(C)C | 13 | 8 | 14 | -2
COc1cc(C2CC(c3cccs3)=NN2C(=O)CCl)ccc1OC(F)F (stereo not given) | -414 | 59* | -144 | 74*
CC1(C)Cc2cccc(OCC(=O)OCC(=O)Nc3ccccc3)c2O1 | 6 | 6 | -17 | -1
O=C(CCCn1c(=O)[nH]c2cc(Cl)ccc2c1=O)NC1CCCCCCC1 | 4 | 3 | 9 | -1
O=C(NC(C(=O)c1ccccc1)N1CCOCC1)c1cccs1 (stereo not given) | -7 | 12* | -26 | 1
O=c1[nH]cnc2c1c(-c1ccccc1)cn2-c1cccc(Cl)c1 | -28 | 10* | -21 | 5
CCOc1cccc(NCc2cc3c(C(C)(C)C)nn(-c4ccccc4)c3[nH]c2=O)c1 | -4 | 6 | -16 | 1
Cc1cc(C)c(S(=O)(=O)/N=C2/C=C(Sc3ncn[nH]3)C(=O)c3ccccc32)cc1C | -102 | 4 | -5 | 20*
CC(=O)c1cccc(NC(=O)c2cc(-c3ccc(F)cc3)on2)c1 | 3 | 10* | 7 | 0
Cc1nn(C(C)C(=O)c2cccc(Cl)c2)c(C)c1[N+](=O)[O-] (stereo not given) | 7 | 0 | 14 | -1
O=C(CSc1nc2ccccc2c(=O)[nH]1)c1ccc(O)c(O)c1 | 2 | 6 | 10 | 0
CN1CCN(C(=O)c2cc(COc3ccccc3)on2)[C@@H](c2ccccc2)C1 | 1 | 9.5* | -17 | 0
SMILES | OPRM1-OPRD1 inv | HTR5A ag ctr | HTR5A inv ag | OPRM1-OPRD1 ag
N#CC(=C=[N-])c1nc2ccccc2nc1-[n+]1cccc(NC(=O)c2ccccc2)c1 | 20 | 4 | 12 | -4
COc1ccccc1NC(=S)N(Cc1ccccc1)Cc1cccs1 | -2 | 9.3* | 12 | 0
Cn1cc(/C=N/NC(=O)c2ccccc2O)c2ccccc21 | 22 | 10* | -35 | -4
CCN(CC)c1ccc(/C=N/N2CCN(Cc3ccc(Cl)cc3)CC2)c(O)c1 | 13 | 13* | -39 | -2
CCn1c(SCC(=O)Nc2sccc2C(N)=O)nnc1C1CC1 | 4 | 13* | -31 | -1
O=C(c1ccc(Cl)c(S(=O)(=O)N2CCCC2)c1)N1CCN(c2ccccn2)CC1 | -14 | 12* | -66 | 3
S=c1[nH]c(-c2ccccc2)cs1 | -20 | 10* | -25 | 4

Assay outcomes: PubChem, The Scripps Research Institute Molecular Screening Center
